# BH1578 lux ind: inducers of Vibrio cholerae quorum light production without autoinducers | V. cholerae BH1578 lux reporter, luminescence, 6 h | activation, % at 18.7 µM | hit rate 0.16% among 350,000 | AID 588436; in the data active means activation mostly above about 9.7%, no sharp cut-off; inconclusive means no clear call, values can overlap the other calls; inactive means mostly below about 3.7%
# Bead autofluor: counter-screen for toxin protease inhibitors: compound fluorescence. hit rate 3.1% among 360,000. fluorescence intensity (concentration not given with the values). compound autofluorescence counterscreen, microsphere flow cytometry; active compounds read high; in the data active means fluorescence intensity above about 16000; inconclusive means no clear call, values can overlap the other calls
# BoNT-F LC inh: BoNT F light chain protease inhibition. AID 588497. hit rate 0.22% among 360,000. Multiplex microsphere protease cleavage assay, flow cytometry. inhibition, % at 10 µM; in the data active means inhibition above about 35%, passing the limit was not always enough; inconclusive means no clear call, values can overlap the other calls
# MazF activator: MazEF (E. coli) toxin RNase activation | activation, % at 20 µM | P0AE70 | FAM/BHQ RNA-DNA oligo cleavage fluorescence, 5 h | hit rate 0.32% among 350,000; in the data active means activation above about 50%
# BoNT A protease: blocks Botulinum neurotoxin A light chain protease; hit rate 0.17% among 360,000; multiplex microsphere protease substrate cleavage, flow cytometry; inhibition, % at 10 µM
# Anthrax LF prot: blocks Bacillus anthracis lethal factor protease | inhibition, % at 10 µM | multiplex microsphere protease cleavage assay, LF | P15917 | hit rate 0.12% among 360,000
# Hits are given with their value; – = inactive; ? = inconclusive; · = no result shown. Rows were chosen to be rich in hits. Some 3.9% of all compounds tested hit in one or more screens of this group. Unless noted, no stated cut-off is given here; in the data, active means inhibition above about 30%; inconclusive means no clear call, values can overlap the other calls; inactive means below that.
SMILES,BH1578 lux ind,Bead autofluor,BoNT-F LC inh,MazF activator,BoNT A protease,Anthrax LF prot
Cc1ccc(NS(=O)(=O)c2ccc(N3C(=O)CCC3=O)cc2)cc1,–,18928,–,–,–,–
Clc1ccc(Cl)c(-c2ccc(/C=N/c3ncn[nH]3)o2)c1,–,22627,–,–,?,–
CC(C)(C)c1cc(NC(=O)C2(C)CCN2C(=O)c2ccccc2CCc2ccccc2)no1 (centres undefined),–,–,–,·,–,–
O=S(=O)(c1ccc(-c2nnc(SCc3ccccc3)o2)cc1)N1CCCC1,–,19388,–,–,?,–
Cc1nnc(SCC(=O)NC2CCCCCC2)n1C,–,–,–,–,–,–
CN(C)C(=O)c1nnsc1Sc1ccc(Cl)cc1,–,–,–,–,–,–
COc1cccc(C(=O)/C=C/Nc2cc(C)ccc2O)c1,–,23605,–,–,–,–
O=C(Nc1cccc(-c2cn3cccnc3n2)c1)c1ccc(Br)o1,–,22911,–,–,?,–
O=C(CSc1nc2ccc([N+](=O)[O-])cc2[nH]1)NC1CCCCC1,–,20507,–,–,?,–
O=C(Oc1ccc(N(Cc2cccs2)C2=NS(=O)(=O)c3ccccc32)cc1)c1ccccc1,–,23485,–,–,?,–
Cc1ccc(C(=O)O)cc1S(=O)(=O)N1CCOCC1,–,16552,–,–,–,–
CCOC(=O)C1(C)CCN1C(=O)c1ccccc1OC(F)(F)F (centres undefined),–,–,–,·,–,–
CSc1nc(Cl)c(Br)c(Nc2c[nH]c(=O)[nH]c2=O)n1,–,–,–,–,–,–
CCCCn1c(O)c(C(CC)=Nc2ccc(OC)cc2OC)c(=O)[nH]c1=O,–,–,–,–,–,–
O=C(CCNS(=O)(=O)c1ccccc1)NNC(=O)COc1ccccc1F,–,·,·,–,·,·
CCC(=O)NCc1c(Cl)cccc1-n1cccc1,–,19934,–,–,–,–
CN(C)C(=O)N1CCCC(C(=O)NCc2ccccc2)C1 (centres undefined),–,–,–,–,–,–
O=C1Cc2c([nH]c3ccc([N+](=O)[O-])cc23)-c2ccccc2N1,–,–,–,–,–,–
CCOC(=O)C(=O)N(C)c1c(CC)nc2c(OCc3cccc(Cl)c3)cccn12,–,–,–,·,–,–
Cn1c(SC/C=C/c2ccccc2)nnc1-c1cccs1,–,?,–,–,–,–
COc1ccc(NC(=O)c2ccccc2O)c(OC)c1,–,18765,–,–,–,–
CC(=O)N(CCc1ccccc1)Cc1cc2cc(C)ccc2[nH]c1=O,–,–,–,–,–,–
Cc1cccn2cc(-c3ccc(F)cc3)nc12,–,23835,–,–,–,–
O=C(O)c1ccc(COc2c(F)c(F)c(F)c(F)c2F)o1,–,19586,–,–,–,–
COc1ccc2nc(C)cc(SCC(=O)Nc3c(C)cc(C)cc3C)c2c1,–,18106,–,–,–,–
SMILES,BH1578 lux ind,Bead autofluor,BoNT-F LC inh,MazF activator,BoNT A protease,Anthrax LF prot
CCNc1nc(CC)nc2c1oc1ccccc12,–,21864,–,–,–,–
O=C(NC1CCCCC1)c1ccc(S(=O)(=O)NCc2ccco2)cc1,–,21532,–,–,–,–
c1ccc(Cc2nc3ccccc3s2)cc1,–,–,–,–,–,–
Cc1cc2oc(=O)c3c(c2cc1OCc1nn[nH]n1)CCCC3,–,–,–,–,–,–
CCC(=O)N1CN(S(=O)(=O)c2ccc(C)cc2)CC1C (centres undefined),–,21656,–,–,–,–
CCCCC1CCC(C(=O)Nc2ccc(S(=O)(=O)Nc3nccs3)cc2)CC1 (centres undefined),–,24211,–,–,?,–
CCOC(=O)c1cnc(SC2CC(=O)N(c3ccccc3)C2=O)nc1N (centres undefined),–,–,–,–,–,–
CSc1ccccc1NC(=O)COC(=O)c1ccc(-n2nc(C)cc2C)cc1,–,–,–,–,–,–
COCCCNC(=O)Cn1cc(/C=C2\C(=O)NC(=O)N(c3ccccc3F)C2=O)c2ccccc21,–,–,–,–,–,–
CN(C)Cc1c(O)ccc2occ(C(=O)c3ccccc3)c12,–,22642,–,–,–,–
N#Cc1c(-n2ccnc2)cccc1-n1ccnc1,–,21837,–,–,–,–
O=C(c1ccccc1Cl)N1CCc2ccccc2C1,–,17580,–,–,–,–
COc1ccccc1NS(=O)(=O)c1cc(C(=O)NCc2ccco2)ccc1C,–,17992,–,–,–,–
CC1CN(C(=O)Cn2c(=O)oc3ccccc32)CC(C)O1 (centres undefined),–,–,–,–,–,–
O=P(Nc1ccccc1)(Nc1ccccc1)Oc1ccc(Cl)cc1,–,23234,–,–,–,–
Cc1ccc(C(=O)Nc2ccc(S(=O)(=O)Nc3cnc4ccccc4n3)cc2)cc1,–,–,–,–,–,–
COCCN(C(=O)c1oc2ccccc2c1COC)c1c(N)n(CC(C)C)c(=O)[nH]c1=O,–,–,–,–,–,–
Cc1ccc2c(n1)sc1c(-c3ccccc3)c(C#N)c(N)nc12,–,–,–,51.9,–,–
Cc1ccc(S(=O)(=O)N2CCN(C(=O)C3CCN(C(=O)c4ccccc4C)CC3)CC2)cc1C,–,–,–,–,–,–
Cc1cccc(OCc2n[nH]c(=S)o2)c1,–,24801,–,–,–,–
COc1ccccc1N1CCN(C(=O)CSc2nc(C)cc(=O)[nH]2)CC1,–,17183,–,–,–,–
O=C(CCCC(=O)OCC(Cl)=C(Cl)Cl)Nc1ccc(F)cc1,–,–,–,–,–,–
COc1ccc2c(c1)C1CC(C)(NC(=O)C1S(=O)(=O)c1ccc(F)cc1)O2 (centres undefined),–,–,–,–,–,–
CCOc1ccc(S(=O)(=O)N(C)CC(=O)NC2CCCC2)cc1,–,–,–,–,–,–
COc1ccc(-c2nc(C3CCCCC3)no2)cc1OC,–,22056,–,–,–,–
Cc1c(C(=O)NC2CC(=O)N(c3ccc4c(c3)OCCO4)C2)cccc1[N+](=O)[O-] (centres undefined),–,·,·,–,·,·
O=c1c2ccccc2c2ccccc2c(=O)n1CC1CCCO1 (centres undefined),–,–,–,–,–,–

# Screening results (PubChem)
